# Experimental data taken from PubChem BioAssay (NCI).
# About 83,000 compounds went through this panel and 20% of them were active in at least one assay; those are over-represented in the sample as a whole.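 Values shown are percent growth following 48 h exposure of cells in 96-well plates to a single concentration of compound; below 10 was considered active.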 Values without a mark were called inactive. Activity calls are given as the source filed them.
# Tested on: MCF7 breast
# Assay: NCI-60 one-dose screen, 48 h (100 = growth as untreated, 0 = no growth, -100 = all killed)
# Settings: 10 µM unless noted
row,SMILES,growth
1,C[C@@H]1OCC2(CCN(c3cnc(C(=O)Nc4cc(F)cc5cccnc45)cn3)CC2)[C@@H]1N,2.1% (active)
2,CC1=C(C)C(=O)C(Nc2ccc(C)c(C)c2)=C(Br)C1=O,64.2%
3,Cc1ccccc1Nc1nc(SC(C)C)nc(-c2ccccc2)c1C#N,51.6%
4,O=C1c2ccccc2C23C(=C(c4cncnc4)c4ccccc42)CCCN13 (stereo not given),103%
5,CC1=C(C)C(=O)C(Nc2cccc(C(=O)OC(C)(C)C)c2)=C(Cl)C1=O,46.3%
6,CC(=O)Nc1cc(N2CCOCC2)c2nc(NC(=O)c3[nH]c(C)c(Cl)c3Cl)sc2c1,67.1%

# Tested on: HCT-116 colon
# Assay: as above
# Settings: 10 µM unless noted
row,SMILES,growth
1,CCOc1cccc(/C(N)=N/C(N)=N/c2nc3ccccc3s2)c1,72.3%
2,Cc1ccc2c(n1)C(=O)C(Cl)=C(Nc1cc(C(F)(F)F)cc(C(F)(F)F)c1)C2=O,42%
3,CC(C)(C)OC(=O)NCc1ccc(CNc2c([N+](=O)[O-])cnc3ccccc23)cc1,37.7%
4,C#CCOc1cccc(-c2nc(N)nc(Nc3ccccc3SSc3ccccc3Nc3nc(N)nc(-c4cccc(OCC#C)c4)n3)n2)c1,45.7%
5,CN1CCN(c2ccc(Nc3nc(NCCNS(=O)(=O)c4ccccc4)c4sccc4n3)cc2)CC1,96%
6,C=C(C=O)[C@@H]1CC[C@]2(C(=O)O)CC[C@]3(C)C(CC[C@@H]4[C@@](C)(CCC#N)[C@H](C(=C)C=O)CC[C@]43C)[C@@H]12 (stereo not given in full),-82.8% (active)
7,O=C(CSc1nc2ccccc2c(=O)n1-c1ccccc1)N/N=C/c1ccc(Oc2ccc(Br)cc2)cc1,7.81% (active)
8,CC(C)C(/C=C/c1[nH]ncc1-c1cc(Cl)ccc1O)N1CCOCC1 (stereo not given),89.3%
9,N#Cc1c(-c2cccs2)cc(-c2cnccn2)nc1SCC(=O)N/N=C/c1ccc(Cl)cc1,57.8%
10,CN1CCN(c2ccc(Nc3nc(NCCCNS(=O)(=O)c4ccc(Cl)cc4)c4sccc4n3)cc2)CC1,1.81% (active)
11,O=C1[C@@H]2Cc3c([nH]c4ccccc34)[C@H](c3ccc(Br)cc3)N2C(=O)CN1C1CCN(Cc2c(Cl)cccc2Cl)CC1,78.8%
12,COc1ccc(NC(=O)CCCCCCNC(=O)C(O)(O)C(F)(F)F)cc1,7.44% (active)
13,CCCCSC1=C(Cl)CN(c2ccc(Cl)cc2)C1=O,93.4%
14,CN(C)CCCOc1ccc(C(=C(c2ccccc2)C2CCCC2)c2ccc(OCCCN(C)C)cc2)cc1,-44.7% (active)
15,CN1CCN(c2ccc(Nc3nc(NCCCNS(=O)(=O)c4cccc5ccccc45)c4sccc4n3)cc2)CC1,-73% (active)
16,CCN(CC)c1ccc(/C=N/NC(=O)c2ccc(S(N)(=O)=O)cc2)cc1,21.5%
17,C#C[C@]1(O)CC[C@H]2[C@@H]3CC=C4c5sc(Nc6cc(C)cc(C)c6)nc5CC[C@]4(C)[C@H]3CC[C@@]21C,12.5%
18,CN(C)c1ccc(-c2cc(-c3c[nH]c4ccccc34)nc(N)c2C#N)cc1,14.5%
19,C#C[C@]1(O)CC[C@H]2[C@@H]3CC=C4c5sc(Nc6cc(Cl)ccc6OC)nc5CC[C@]4(C)[C@H]3CC[C@@]21C,7.63% (active)
20,Cc1cc(=O)[nH]c(O)c1C#N,104%
21,Cc1ccc(C(=O)CSc2nc3ccccc3c(=O)n2C)cc1,89.2%
22,O=C(NCCNc1cc(-c2cn(-c3ccccc3)nc2-c2cccc(O)c2)ccn1)Nc1cc(C(F)(F)F)cc(C(F)(F)F)c1,89.5%
23,N/C(=N\C(N)=N\c1nc2ccccc2s1)c1ccc(Cl)cc1,74.7%
24,C#CCN(C)CCCOc1ccc(NCc2ccc(/C=C/C(=O)NO)cc2)cc1Cl,9.47% (active)
25,C#CCOc1ccccc1/C=N/Nc1nc(-c2ccc(Cl)cc2)cs1,90.7%
26,O=S(=O)(NCCCNc1nccc(-c2[nH]c(-c3ccccc3)nc2-c2ccc(F)c(O)c2)n1)c1cccc(F)c1,72.2%
27,O=C(CSc1nc2ccccc2c(=O)n1CCc1ccccc1)Nc1ccc(S(=O)(=O)Nc2ccc(Cl)nn2)cc1,93.4%
28,Nc1nc(=O)n([C@H]2C[C@H](O)[C@@H](CO)O2)cc1C=O,91.3%
29,O=C(Nc1ccc(Cl)c(C(F)(F)F)c1)Nc1ccc2c(ccn2C(=O)c2cccc(F)c2)c1,20%
